# Results: PubChem BioAssay AID743145 (Broad Institute, 2013)
# Measured potencies and affinities stand elsewhere. Activity calls are given as the source filed them. No rule for the calls is given here.
# Test: cytotoxicity in COV434 cells, dose response, cytotoxicity control for PAX8 inhibitor project, cell-based, plate reader, dry powder, SA7 (AID 743145)
# Settings: series mostly up to 35 µM
row,SMILES,outcome
1,Cc1ccccc1OCC(=O)Nc1cccc(C(=O)O)c1,inactive
2,COc1ccc(S(=O)(=O)Nc2ccc3c(c2)CC(=O)N([C@@H](C)CO)C[C@H](C)[C@@H](CN(C)Cc2ccc(C(F)(F)F)cc2)O3)cc1,inactive
3,C[C@@H]1CN([C@@H](C)CO)S(=O)(=O)c2ccc(C#C[C@@H](C)O)cc2O[C@H]1CN(C)Cc1ccc(-c2ccccc2)cc1,inactive
4,C[C@H](CO)N1C[C@H](C)[C@H](CN(C)C(=O)Nc2ccc(-c3cccs3)cc2)OCc2cnnn2CCCC1=O,inactive
5,CC(=O)N1CCOc2ccc(S(=O)(=O)N3CCN(c4cccc(C(F)(F)F)c4)CC3)cc21,inactive
6,COc1cccc(-c2ccc([C@H]3[C@@H](CO)N(C(=O)Cc4ccccc4)[C@H]3C#N)cc2)c1,inactive
7,COc1cccc(C#Cc2ccc([C@@H]3[C@@H](C#N)N(C(=O)C4CCCCC4)[C@H]3CO)cc2)c1,inactive
8,CCc1cnc(N2[C@@H](C#N)[C@@H](c3ccc(C#CC(C)C)cc3)[C@@H]2CO)s1,inactive
9,O=C(CN1C(=O)c2ccccc2S1(=O)=O)c1ccc(Cl)cc1Cl,inactive
10,O=C(CCS(=O)(=O)c1ccccc1)Nc1nc2ccc(F)cc2s1,inactive
11,COc1cccc(C#Cc2ccc([C@@H]3[C@@H](C#N)N(C(=O)C4CCCC4)[C@@H]3CO)cc2)c1,inactive
12,C[C@H]1CN([C@@H](C)CO)C(=O)CCCn2nncc2CO[C@@H]1CN(C)C(=O)Nc1ccc(-c2cccs2)cc1,inactive
13,N#C[C@@H]1[C@@H](c2ccc(-c3ccccc3F)cc2)[C@@H](CO)N1C(=O)C1CCC1,inactive
14,C[C@@H]1CN([C@H](C)CO)C(=O)CCCn2cc(nn2)CO[C@H]1CN(C)C(=O)Nc1ccc(-c2cccs2)cc1,inactive
15,COc1cccc(C#Cc2ccc([C@H]3[C@@H](C#N)N(C(=O)c4ccccn4)[C@@H]3CO)cc2)c1,inactive
16,COc1ccc(S(=O)(=O)Nc2ccc3c(c2)CC(=O)N([C@@H](C)CO)C[C@@H](C)[C@@H](CN(C)Cc2ccc(-c4ccccc4)cc2)O3)cc1,inactive
17,C[C@H](CO)N1C[C@H](C)[C@@H](CN(C)Cc2ccc(-c3ccccc3)cc2)Oc2ccc(NC(=O)C3CC3)cc2CC1=O,inactive
18,C[C@H](CO)N1C[C@H](C)[C@@H](CN(C)S(=O)(=O)c2ccc(-c3ccccc3)cc2)OCc2cn(nn2)CCCC1=O,inactive
19,O=C1/C(=C/c2cccc(Br)c2)SC(=S)N1CCC(=O)N(CCO)c1ccccc1,inactive
20,COC(=O)[C@@]1(CCS(=O)(=O)c2ccccc2)N=C(c2ccc(OCCCO)cc2)O[C@H]1c1ccccc1,inactive
21,O=C1/C(=C/c2ccccc2)SC(=S)N1CC(=O)N1CCCCC1c1cccnc1 (stereo unspecified),inactive
22,O=C(CN1C(=O)c2ccccc2S1(=O)=O)c1ccccc1Cl,inactive
23,O=C(NCCc1ccccc1)c1ccc2c(c1)OCCCO2,inactive
24,COc1ccc(S(=O)(=O)N2CCCCN3[C@H](CO)[C@H](c4ccc(C#CC(C)C)cc4)[C@H]3C2)cc1,inactive
25,C[C@H]1CN([C@@H](C)CO)C(=O)Cc2cc(NC(=O)NC3CCCCC3)ccc2O[C@@H]1CN(C)Cc1ccc(-c2ccccc2)cc1,inactive
26,N#C[C@H]1[C@@H](c2ccc(C#CC3CCCCC3)cc2)[C@@H](CO)N1S(=O)(=O)c1ccccc1,inactive
